Screening data from PubChem BioAssay.
In the library only some 2.2% were active in any assay of this set; here they are far more common.
FAS-TE inh – blocks the thioesterase domain of human fatty acid synthase. P49327. recombinant FAS-TE, OMFH fluorogenic substrate, fluorescence endpoint. inhibition, % at 15 µM. 360,000 tested, 0.67% active;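 active = compounds whose normalised, plate-corrected inhibition of enzyme fluorescence in the single-dose primary screen is 50% or more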;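 also: 0% = DMSO with enzyme and 100% = substrate without enzyme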
Target sequence (P49327 whole entry, looked up, the tested form may be a part): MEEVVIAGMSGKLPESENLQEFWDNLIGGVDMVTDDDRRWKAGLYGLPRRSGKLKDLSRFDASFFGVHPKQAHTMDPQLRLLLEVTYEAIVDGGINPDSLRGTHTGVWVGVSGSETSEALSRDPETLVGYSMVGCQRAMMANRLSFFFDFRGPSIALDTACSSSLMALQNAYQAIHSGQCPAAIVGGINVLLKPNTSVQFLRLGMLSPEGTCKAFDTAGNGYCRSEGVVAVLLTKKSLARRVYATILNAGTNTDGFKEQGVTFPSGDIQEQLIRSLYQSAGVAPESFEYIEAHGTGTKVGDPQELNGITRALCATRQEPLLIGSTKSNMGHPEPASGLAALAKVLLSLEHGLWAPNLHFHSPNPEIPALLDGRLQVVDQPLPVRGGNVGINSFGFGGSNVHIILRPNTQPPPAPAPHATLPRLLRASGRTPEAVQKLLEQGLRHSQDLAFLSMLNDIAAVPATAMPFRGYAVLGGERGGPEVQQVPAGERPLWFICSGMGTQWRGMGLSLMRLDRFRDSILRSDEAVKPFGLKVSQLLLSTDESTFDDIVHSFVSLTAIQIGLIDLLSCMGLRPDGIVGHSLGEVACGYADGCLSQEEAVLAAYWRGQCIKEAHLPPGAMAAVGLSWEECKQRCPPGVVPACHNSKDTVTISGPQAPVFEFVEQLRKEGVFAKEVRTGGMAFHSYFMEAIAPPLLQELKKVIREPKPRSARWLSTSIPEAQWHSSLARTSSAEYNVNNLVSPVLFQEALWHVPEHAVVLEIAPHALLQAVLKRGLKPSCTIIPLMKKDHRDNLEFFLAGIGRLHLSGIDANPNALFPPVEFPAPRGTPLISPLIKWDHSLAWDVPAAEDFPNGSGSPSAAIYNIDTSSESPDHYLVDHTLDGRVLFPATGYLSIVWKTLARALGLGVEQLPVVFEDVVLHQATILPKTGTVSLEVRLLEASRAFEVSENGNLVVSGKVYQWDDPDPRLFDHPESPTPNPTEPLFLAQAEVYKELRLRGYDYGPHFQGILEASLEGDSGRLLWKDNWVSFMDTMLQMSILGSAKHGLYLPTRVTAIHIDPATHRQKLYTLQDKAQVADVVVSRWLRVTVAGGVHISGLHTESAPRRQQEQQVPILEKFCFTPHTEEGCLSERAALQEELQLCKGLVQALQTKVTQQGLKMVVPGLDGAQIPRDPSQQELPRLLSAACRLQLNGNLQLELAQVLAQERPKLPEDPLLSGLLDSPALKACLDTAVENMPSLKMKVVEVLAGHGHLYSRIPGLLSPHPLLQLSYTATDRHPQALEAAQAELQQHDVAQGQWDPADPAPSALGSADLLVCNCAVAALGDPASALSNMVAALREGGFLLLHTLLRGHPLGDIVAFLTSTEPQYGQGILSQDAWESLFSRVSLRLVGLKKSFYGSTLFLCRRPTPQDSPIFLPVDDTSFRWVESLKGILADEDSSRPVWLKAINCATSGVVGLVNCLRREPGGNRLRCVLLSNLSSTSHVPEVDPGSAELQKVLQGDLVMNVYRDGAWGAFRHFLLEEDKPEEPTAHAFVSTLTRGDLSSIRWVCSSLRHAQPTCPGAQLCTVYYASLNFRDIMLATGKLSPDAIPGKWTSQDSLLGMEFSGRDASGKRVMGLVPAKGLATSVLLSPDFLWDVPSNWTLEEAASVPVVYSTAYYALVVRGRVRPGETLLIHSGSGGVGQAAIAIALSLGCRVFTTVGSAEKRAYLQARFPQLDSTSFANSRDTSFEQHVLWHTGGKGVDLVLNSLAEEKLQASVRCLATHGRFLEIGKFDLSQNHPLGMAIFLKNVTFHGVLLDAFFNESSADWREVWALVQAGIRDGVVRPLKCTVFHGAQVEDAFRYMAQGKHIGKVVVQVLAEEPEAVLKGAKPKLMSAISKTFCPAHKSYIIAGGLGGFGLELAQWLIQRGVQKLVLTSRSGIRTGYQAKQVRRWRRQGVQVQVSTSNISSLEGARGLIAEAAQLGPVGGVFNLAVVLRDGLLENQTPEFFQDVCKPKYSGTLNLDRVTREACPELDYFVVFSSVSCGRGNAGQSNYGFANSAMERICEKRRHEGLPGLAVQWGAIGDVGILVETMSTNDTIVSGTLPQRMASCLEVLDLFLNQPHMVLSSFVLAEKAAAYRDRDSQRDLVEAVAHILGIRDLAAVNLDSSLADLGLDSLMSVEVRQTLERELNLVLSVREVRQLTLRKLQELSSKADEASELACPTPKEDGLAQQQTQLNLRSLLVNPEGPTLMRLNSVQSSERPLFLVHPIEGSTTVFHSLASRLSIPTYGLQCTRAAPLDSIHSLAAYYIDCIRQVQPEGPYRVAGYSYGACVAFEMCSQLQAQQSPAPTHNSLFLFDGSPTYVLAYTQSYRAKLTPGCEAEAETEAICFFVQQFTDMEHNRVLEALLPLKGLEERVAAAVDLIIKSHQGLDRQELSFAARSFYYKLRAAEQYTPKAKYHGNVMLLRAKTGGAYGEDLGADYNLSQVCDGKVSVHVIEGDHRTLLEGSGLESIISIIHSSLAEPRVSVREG
H9c2 protect – myocardial damage modulation in H9c2 cells; H9c2 cardiomyocytes, H2O2 injury protection, ATPLite, 2 h; protection from H2O2 cell death, % at 20 µM; 360,000 tested, 0.63% active; AID 588492;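 active = compounds giving at least 50% protection of heart cells from peroxide-induced death in the single-dose screen, raw or plate-pattern-corrected value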;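 also: 0% = DMSO wells with peroxide and 100% = DMSO wells without peroxide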
PLC-gamma1 inh – PLC-gamma1 (human) inhibition, primary screen | P19174 | 370,000 tested, 0.84% active | purified PLC-gamma1, fluorogenic substrate, fluorescence | inhibition, % at 12.2 µM | AID 720700; in the data active = inhibition above about 9.5%
PLCb3 inh – blocks human PLC-beta3 enzyme activity; Q01970; Purified PLC-beta3, fluorogenic substrate, fluorescence; inhibition, % at 12.2 µM; 370,000 tested, 0.18% active; AID 720704; in the data active = inhibition above about 11%;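 also: 0% = median of compound wells on plate and 100% = full blocker control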
FAS-TE conf – FAS thioesterase (human) inhibition, confirmation. shares compounds with FAS-TE inh. recombinant FAS-TE, OMFH fluorogenic substrate, fluorescence. inhibition, % at 15 µM. 2,300 tested, 45% active;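 active = compounds inhibiting the enzyme by at least 50% at 15 µM in any one of the replicates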;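 also: 0% = enzyme with DMSO only and 100% = wells lacking enzyme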
* hit, by the source's call; i = inactive; · = no result shown.

SMILES	FAS-TE inh	H9c2 protect	PLC-gamma1 inh	PLCb3 inh	FAS-TE conf
CNC(=O)C1Cc2ccccc2CN1S(=O)(=O)c1ccc(OC)c(OC)c1 (stereo unspecified)	-6	2	2	-4	·
CCCS(=O)(=O)NC(=O)C1(C)CCN1C(=O)Cc1ccc(Cl)cc1Cl (stereo unspecified)	-10	5	3	3	·
O=C(Nc1nc(-c2ccc(S(=O)(=O)N3CCCC3)cc2)cs1)C1COc2ccccc2O1 (stereo unspecified)	90*	66*	-8	-10	43*
CCN(Cc1ccccc1)c1ccc(/C=N/NC(=O)c2cccc(S(=O)(=O)N3CCOCC3)c2)cc1	82*	-6	-43	-42	8
CCc1ccc(OC(=O)CN2C(=O)c3ccccc3C2=O)cc1	0	-1	4	-1	·
O=C(NC1CCC(Oc2ccc(C(=O)O)cc2)CC1)NC12CC3CC(CC(C3)C1)C2 (stereo unspecified)	-1	1	0	0	·
C[C@@H]1C=CCCO[C@]12C(=O)N(CC1CC1)c1cccc(Br)c12	·	·	-2	1	·
CC(=O)Nc1cccc(/C(C)=N/NC(=O)c2ccc(NS(=O)(=O)c3cccs3)cc2)c1	-5	1	-2	-14	·
Cc1ccc(-c2nnc(NCc3nc4ccccc4[nH]3)c3ccccc23)cc1S(=O)(=O)N1CCCCC1	69*	13	-7	-9	21
CCc1nnc(NC(=O)CCC(=O)N2CCN(Cc3ccccc3)CC2)s1	-9	15	1	0	·
Cc1nc2ccccc2c(=O)n1/N=C/c1ccc(O)c(O)c1O	1	7	8	-9	·
O=[N+]([O-])c1ccc(S(=O)(=O)NN=Cc2ccc3c(c2)OCO3)cc1	64*	0	3	-1	72*
CC(NC(=O)c1cc([N+](=O)[O-])cc([N+](=O)[O-])c1)c1ccc(-n2ccnc2)cc1 (stereo unspecified)	59*	-4	2	-5	72*
COc1cccc(-n2c(CN3CCN(c4ccccc4)CC3)nc3ccc([N+](=O)[O-])cc3c2=O)c1	72*	9	-1	1	31*
CC(C)c1ccc(CSc2ccc(S(=O)(=O)N3CCOCC3)cn2)cc1	69*	-6	3	-4	36*
O=C(c1n[nH]c2ccccc12)N1CCN(S(=O)(=O)c2ccccc2)CC1	-2	-2	5	2	·
COc1ccc(/C=C(\NC(=O)c2ccc([N+](=O)[O-])cc2)C(=O)NCCCn2ccnc2)cc1	74*	4	2	-3	81*
CCOC(=O)C1CCCN(C(=O)c2cc3cc4ccc(OC)cc4nc3o2)C1 (stereo unspecified)	19	11	·	·	·
CCOC1=C2[C@H](c3ccccc3)N(S(=O)(=O)c3ccc(C)cc3)C(C(C)(C)C)[C@H]2C(C#N)(C#N)C(C#N)(C#N)C1 (stereo partly specified)	78*	-13	5	9	12
COc1ccc(NC(=S)N2CCN(c3ccc4c(c3)C3CCN(C(=O)OCc5ccccc5)C4C3)CC2)c(OC)c1 (stereo unspecified)	57*	-6	1	3	11
CSC(=Cc1ccc(C(=O)c2ccc(C)cc2)n1C)S(C)=O (stereo unspecified)	·	·	-33	-52	·
O=C(C/C=N\OCc1ccc([N+](=O)[O-])cc1)Nc1ccc(Br)cc1	55*	-8	-3	-4	57*
Cc1ccc(NC(=O)C(OC(=O)c2ccc(C=O)cc2)c2ccccc2)cc1Cl (stereo unspecified)	50*	-11	·	·	11
Cc1cccc(NC(=S)N=Nc2c(O)n(C)c3ccc(S(=O)(=O)N4CCOCC4)cc23)c1	59*	29	1	4	24
Cc1ccc(C(=O)CCC(=O)OCc2nnc(-c3ccccc3)o2)cc1	15	-6	-2	-9	·
SMILES	FAS-TE inh	H9c2 protect	PLC-gamma1 inh	PLCb3 inh	FAS-TE conf
COc1ccc(C2=NN(CN3C(=O)C(=O)c4ccccc43)C(c3cccc([N+](=O)[O-])c3)C2)cc1 (stereo unspecified)	60*	0	-2	-7	60*
Cc1cc(Cl)ccc1OCC(=O)N1CC(C)CC(C)C1 (stereo unspecified)	10	-14	0	3	·
Cc1ccc(-c2csc3nc(C(C)C)oc(=O)c23)c(C)c1	86*	-1	-1	-4	69*
CC(C)(C)c1ccc(C(=O)N2CCC2(C)C(=O)NS(=O)(=O)c2ccc(C#N)cc2)cc1 (stereo unspecified)	53*	2	1	0	65*
Cc1cc(C)cc(NC(=S)N=Nc2c(O)n(C)c3ccc(S(=O)(=O)N4CCOCC4)cc23)c1	61*	16	8	-4	6
C=CCn1c(=N)c(S(=O)(=O)c2ccc(C)c(C)c2)cc2c(=O)n3ccccc3nc21	54*	-4	-23	-36	-14
CC(C)Cn1c(N)c(C(=O)COC(=O)c2cc(-c3ccccc3)nc3ccccc23)c(=O)n(C)c1=O	51*	9	1	2	14
CCNC(=S)NNC(=O)c1cnccn1	·	·	2	3	·
Cn1c(=O)cc(OCCCC(=O)Nc2cc(C(F)(F)F)ccn2)c2ccccc21	·	·	2	0	·
CCCCN(C)C(=O)CNc1nnnn1-c1ccccc1	·	·	2	0	·
O=C(COc1ccc([N+](=O)[O-])cc1)NNC(=O)Nc1ccc([N+](=O)[O-])cc1	48	-12	0	-3	·
Cc1ccc(S(=O)(=O)N(C)C)cc1NC(=S)NC(C)CCCC(C)C (stereo unspecified)	58*	-13	-2	1	53*
CC1CCN(C(=O)COC(=O)c2cc([N+](=O)[O-])ccc2N2CCOCC2)CC1	71*	6	2	2	82*
COc1cc(N(C)C)c([N+](=O)[O-])cc1C(=O)NC(C)CNc1ccc([N+](=O)[O-])cc1Cl (stereo unspecified)	70*	32	-3	1	59*
Cc1ccccc1Cn1c(C)nc2ccc([N+](=O)[O-])cc2c1=O	61*	1	-2	-6	51*
COC(=O)[C@]12C[C@H](CC(=O)NCc3ccc(OC)c(OC)c3)C(=O)N(Cc3ccc(Cl)cc3Cl)C1=C[C@H](C1CCCC1)O[C@@H]2C	·	·	-2	-2	·
CC(C)c1ccc(/C=N/NC(=O)CN(c2cccc(Cl)c2Cl)S(C)(=O)=O)cc1	57*	-27	-1	0	58*
CCN1CCN(S(=O)(=O)c2ccc(Cl)c(C(=O)N(C)Cc3ccc(F)cc3)c2)CC1	-4	-6	-1	-6	·
